# Reference: PubChem BioAssay
# Inconclusive results are not listed. Activity calls are given as the source filed them.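 How the source made its calls, unless noted: active means inhibition above the screen-wide mean plus 3 SD, about 51%; inactive means the rest.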
# Tests used:
# [1] = rapamycin-like changes in RPL19A-GFP expression – cell-based, S. cerevisiae, multiplex flow cytometry, primary screen (AID 1862; in the data active means percent of DMSO control GFP below about 86%;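 further: lower values mimic rapamycin by blocking the RPL19A rise seen in DMSO cells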); conditions: S. cerevisiae RPL19A-GFP strain, flow cytometry fluorescence, 3 h; at 10 µM; stronger effect = lower value
# [2] = TOR pathway GLN3 branch reporter MEP2-GFP changes – S. cerevisiae, multiplex flow cytometry, primary screen (AID 1867;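 active means GFP response, as percent of the DMSO control, above the screen-wide mean plus 3 SD, about 139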;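 further: median GFP channel fluorescence of barcode-gated MEP2-GFP cells measured by flow cytometry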); conditions: S. cerevisiae MEP2-GFP strain, 3 h, at 10 µM, stronger effect = higher value, 100% means same as DMSO wells
# [3] = TOR pathway RTG branch CIT2 reporter changes – S. cerevisiae, GFP fusion, multiplex flow cytometry, primary screen (AID 1870;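 active means percent response above a set limit, the screen-wide mean plus 3 SD, cut at about 130% in these data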;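 further: barcoded CIT2-GFP strain pooled with four other GFP strains with rapamycin as positive control; median GFP fluorescence per well over plate mean of DMSO wells so 100% = DMSO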); conditions: S. cerevisiae CIT2-GFP expression, 3 h, at 10 µM, stronger effect = higher value
# [4] = TOR pathway LAP4-GFP level changes – S. cerevisiae, multiplex flow cytometry, primary screen (AID 1873;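 active means GFP signal, as percent of the solvent control, above the screen mean plus 3 SD, about 149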); conditions: S. cerevisiae LAP4-GFP expression, 3 h, at 10 µM, stronger effect = higher value
# [5] = yeast AGP1-GFP level changes, GLN3 branch – cell-based, multiplex flow cytometry, S. cerevisiae, primary screen (AID 1887;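 active means GFP signal above the screen-wide mean plus 3 SD, that is over about 124.5% of the solvent control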;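 further: AGP1-GFP fusion strain of S. cerevisiae within a five-strain barcoded multiplex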); conditions: 3 h, at 10 µM, stronger effect = higher value
# [6] = reduced mouse 2C T cell binding to pMHC/ICAM-1 vesicles – MLPCN validation set, flow cytometry, LFA-1/ICAM-1 modulator project, pilot screen (AID 2523;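 active means response below a set limit, under 55% cells CD8-positive and vesicle-bound, and CD8 cells' 90th-percentile brightness under 279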;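 on vesicle binding response: mean PE anti-B7-1 fluorescence of CD8+ cells relative to row control; 100% = QL9-loaded vesicles with DMSO vehicle in the same plate row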); conditions: 2C mouse CD8+ T cells, at 7 µM, stronger effect = lower value; double positive events: measured here: CD8+/vesicle+ event percentage
# [7] = target: Integrin beta-1 (Homo sapiens) + Integrin alpha-4 (Homo sapiens) (UniProt P13612+P05556); assay: alpha4beta1 integrin LIBS antibody binding reduction – U937 cells, HUTS-21 mAb, flow cytometry, validation set, VLA-4 allosteric modulator project, pilot screen (AID 2674;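 active means inhibition above 50%, about 3 SD of the validation set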;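 further: antibody binding induced by the VLA-4 ligand LDV present at three times its Kd; 0% = LDV ligand with antibody and no compound and 100% = antibody without LDV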); conditions: HUTS-21 LIBS mAb binding, at 6.7 µM, stronger effect = higher value, binding induced by LDV ligand
# Chain of Integrin beta-1 (Homo sapiens) + Integrin alpha-4 (Homo sapiens) (P05556 whole entry, looked up): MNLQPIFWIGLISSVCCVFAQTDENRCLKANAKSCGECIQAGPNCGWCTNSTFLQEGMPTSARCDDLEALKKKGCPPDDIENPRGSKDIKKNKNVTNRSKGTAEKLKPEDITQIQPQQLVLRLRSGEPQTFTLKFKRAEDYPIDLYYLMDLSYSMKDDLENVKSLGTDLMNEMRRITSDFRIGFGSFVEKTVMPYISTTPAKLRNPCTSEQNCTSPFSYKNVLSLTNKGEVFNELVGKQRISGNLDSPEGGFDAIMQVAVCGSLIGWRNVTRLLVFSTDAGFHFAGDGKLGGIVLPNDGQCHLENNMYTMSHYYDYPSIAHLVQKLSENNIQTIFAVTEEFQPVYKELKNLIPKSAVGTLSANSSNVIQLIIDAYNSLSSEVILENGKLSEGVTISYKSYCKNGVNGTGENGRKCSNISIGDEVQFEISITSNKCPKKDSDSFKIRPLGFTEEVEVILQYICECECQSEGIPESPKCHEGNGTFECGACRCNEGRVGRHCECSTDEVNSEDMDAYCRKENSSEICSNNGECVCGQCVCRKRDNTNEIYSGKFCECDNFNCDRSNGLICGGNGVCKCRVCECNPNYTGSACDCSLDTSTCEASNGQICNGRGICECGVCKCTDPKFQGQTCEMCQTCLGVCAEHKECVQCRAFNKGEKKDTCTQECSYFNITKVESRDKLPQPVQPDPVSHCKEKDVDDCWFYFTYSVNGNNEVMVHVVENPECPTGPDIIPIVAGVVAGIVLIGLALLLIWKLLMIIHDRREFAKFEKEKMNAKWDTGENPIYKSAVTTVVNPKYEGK
# Chain of Integrin beta-1 (Homo sapiens) + Integrin alpha-4 (Homo sapiens) (P13612 whole entry, looked up): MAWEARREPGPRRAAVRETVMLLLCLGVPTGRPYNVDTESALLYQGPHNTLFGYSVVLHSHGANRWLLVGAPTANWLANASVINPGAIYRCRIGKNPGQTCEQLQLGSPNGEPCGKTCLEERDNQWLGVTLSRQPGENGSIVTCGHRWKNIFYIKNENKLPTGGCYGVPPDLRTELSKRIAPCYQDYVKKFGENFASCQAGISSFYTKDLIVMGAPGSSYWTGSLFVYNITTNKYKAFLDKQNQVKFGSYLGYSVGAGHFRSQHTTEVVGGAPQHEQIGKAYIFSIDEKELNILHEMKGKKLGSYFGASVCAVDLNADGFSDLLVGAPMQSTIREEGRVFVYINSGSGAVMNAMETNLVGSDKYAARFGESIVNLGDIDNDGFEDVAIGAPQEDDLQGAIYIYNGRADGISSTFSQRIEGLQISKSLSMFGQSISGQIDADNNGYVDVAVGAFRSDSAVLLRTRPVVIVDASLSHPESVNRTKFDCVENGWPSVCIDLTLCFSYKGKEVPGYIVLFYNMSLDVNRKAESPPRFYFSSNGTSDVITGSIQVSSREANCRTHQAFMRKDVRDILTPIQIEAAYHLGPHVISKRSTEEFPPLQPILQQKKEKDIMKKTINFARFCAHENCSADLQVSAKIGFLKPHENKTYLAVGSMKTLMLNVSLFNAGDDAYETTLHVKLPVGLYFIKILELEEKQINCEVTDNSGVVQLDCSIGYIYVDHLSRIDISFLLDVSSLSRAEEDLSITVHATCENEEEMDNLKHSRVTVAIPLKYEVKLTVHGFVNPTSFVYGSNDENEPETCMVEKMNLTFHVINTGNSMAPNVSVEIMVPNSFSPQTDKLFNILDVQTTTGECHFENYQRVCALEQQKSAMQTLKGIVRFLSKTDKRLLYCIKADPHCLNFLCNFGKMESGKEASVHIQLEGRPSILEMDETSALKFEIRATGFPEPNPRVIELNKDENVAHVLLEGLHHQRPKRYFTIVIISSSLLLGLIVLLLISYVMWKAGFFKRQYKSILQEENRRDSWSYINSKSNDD
# [8] = calorie-restriction mimetic ROS inhibitors, yeast – validation compound set, pilot screen (AID 2706;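 active means superoxide response below 65% of plate, a cut near 3 SD across the whole screen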;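 further: yeast exposed to compound for one week at 30 degrees C before staining; 100% = mean of all compound wells on the same plate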); conditions: S. cerevisiae aging, superoxide DHE fluorescence; at 10 µM, stronger effect = lower value
# [9] = target: Beta-adrenergic receptor kinase 1 (Homo sapiens) (UniProt P25098); assay: GRK2 binders displacing RNA aptamer, biochemical, validation, human GRK2, bead flow cytometry (AID 488806;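 active means aptamer binding inhibition above 30%, about 3 SD of noise from non-fluorescent compounds; inactive means inhibition at or below 30%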); conditions: bead-bound GRK2, FAM-aptamer displacement, at 10 µM, stronger effect = higher value
# Chain of Beta-adrenergic receptor kinase 1 (Homo sapiens) (P25098 whole entry, looked up): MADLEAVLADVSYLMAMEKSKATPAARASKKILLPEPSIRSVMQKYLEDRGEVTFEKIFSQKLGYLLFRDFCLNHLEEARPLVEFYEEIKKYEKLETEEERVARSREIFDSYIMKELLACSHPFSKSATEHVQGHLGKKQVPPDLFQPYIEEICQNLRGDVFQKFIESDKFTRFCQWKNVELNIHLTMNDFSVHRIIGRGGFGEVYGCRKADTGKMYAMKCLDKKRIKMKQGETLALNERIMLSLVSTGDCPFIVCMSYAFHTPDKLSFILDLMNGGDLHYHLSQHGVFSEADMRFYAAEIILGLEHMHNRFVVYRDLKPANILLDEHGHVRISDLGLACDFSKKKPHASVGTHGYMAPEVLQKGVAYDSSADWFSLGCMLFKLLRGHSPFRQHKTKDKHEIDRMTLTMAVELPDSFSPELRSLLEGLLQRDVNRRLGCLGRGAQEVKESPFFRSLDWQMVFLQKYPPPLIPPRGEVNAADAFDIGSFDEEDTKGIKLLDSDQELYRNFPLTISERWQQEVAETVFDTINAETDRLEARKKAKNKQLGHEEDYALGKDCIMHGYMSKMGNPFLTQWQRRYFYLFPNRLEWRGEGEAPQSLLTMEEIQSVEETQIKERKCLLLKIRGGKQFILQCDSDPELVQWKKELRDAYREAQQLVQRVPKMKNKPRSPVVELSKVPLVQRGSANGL
# [10] = target: AP-2 complex subunit beta (Homo sapiens) (UniProt P63010); assay: beta-arrestin/AP2 interaction blockers – biochemical, validation set, GST-AP2 beads, flow cytometry, pilot screen (AID 504541;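 active means inhibition above 54%, about 3 SD of non-fluorescent compounds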;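 further: AP2 carries R879A mutation and is captured from E. coli lysate; bead-bound FITC arrestin peptide fluorescence measuring arrestin peptide binding to AP2; 0% = DMSO wells and 100% = excess unlabeled arrestin peptide control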); conditions: FITC arrestin peptide, at 10 µM, stronger effect = higher value, AP2 beta2 appendage fragment, R879A mutant
# Chain of AP-2 complex subunit beta (Homo sapiens) (P63010 whole entry, looked up, the tested form may be a part, one chain of several): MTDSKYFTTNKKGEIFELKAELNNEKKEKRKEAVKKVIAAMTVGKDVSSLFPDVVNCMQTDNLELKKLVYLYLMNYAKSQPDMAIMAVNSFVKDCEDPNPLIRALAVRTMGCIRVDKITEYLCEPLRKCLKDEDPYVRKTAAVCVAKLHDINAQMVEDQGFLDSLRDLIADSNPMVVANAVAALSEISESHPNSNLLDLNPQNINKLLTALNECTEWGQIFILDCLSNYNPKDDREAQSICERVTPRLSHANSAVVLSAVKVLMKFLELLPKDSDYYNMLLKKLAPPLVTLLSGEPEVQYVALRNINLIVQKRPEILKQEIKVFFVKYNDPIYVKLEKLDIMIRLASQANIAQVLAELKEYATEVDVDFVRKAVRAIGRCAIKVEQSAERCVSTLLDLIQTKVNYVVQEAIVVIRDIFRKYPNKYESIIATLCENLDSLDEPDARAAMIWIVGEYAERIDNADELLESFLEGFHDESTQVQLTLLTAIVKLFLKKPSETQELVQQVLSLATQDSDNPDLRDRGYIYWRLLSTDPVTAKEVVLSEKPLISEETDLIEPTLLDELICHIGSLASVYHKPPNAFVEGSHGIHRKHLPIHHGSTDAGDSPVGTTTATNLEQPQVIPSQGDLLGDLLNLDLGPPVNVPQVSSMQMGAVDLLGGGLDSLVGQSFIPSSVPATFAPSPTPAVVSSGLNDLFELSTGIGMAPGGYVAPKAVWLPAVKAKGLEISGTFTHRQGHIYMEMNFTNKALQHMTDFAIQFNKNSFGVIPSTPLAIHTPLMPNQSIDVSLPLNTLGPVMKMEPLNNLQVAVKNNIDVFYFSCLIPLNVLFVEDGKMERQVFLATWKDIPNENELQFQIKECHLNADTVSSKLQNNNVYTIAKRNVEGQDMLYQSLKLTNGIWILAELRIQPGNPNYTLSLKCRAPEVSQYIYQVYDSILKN
# [11] = cytosolic pH regulators acting via V-ATPase – S. cerevisiae, pHLuorin, HTS validation (AID 504600; in the data active means response above about 15%;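 further: plate controls were DMSO for no effect and reference compound for full effect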); conditions: V-ATPase proton transport, at 10 µM, stronger effect = higher value
# [12] = tested on: anti-desmoglein-3 scFv antibody binding to human DSG3; assay: blockers of pathogenic pemphigus antibody–desmoglein-3 binding – biochemical, validation compound set, bead-based, flow cytometry, pilot screen (AID 588368;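 active means binding below the plate cutoff, the plate median minus 3 SD, with a reading above zero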;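 further: signal is the median channel fluorescence of bead-bound GFP antibody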); conditions: Protein G beads, DSG3-Fc, scFv-GFP binding, at 10 µM, stronger effect = lower value
# [13] = Nile Red efflux blockade in pump-expressing yeast – validation compound set, multiplex, phenotypic, pilot screen (AID 588506;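 active means efflux inhibition above 0.42, the validation set average plus 4 SD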;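 further: Nile Red retained in cells so higher fluorescence means more efflux inhibition; 0 = negative control wells and 1 = enniatin B 25 µM full block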); conditions: S. cerevisiae pump-expressing triplex, Nile Red efflux flow cytometry; at 10 µM; stronger effect = higher value; the pumps come from Candida albicans
# [14] = target: ATP-binding cassette sub-family B member 6 (Homo sapiens) (UniProt Q9NP58); assay: blockers of ABCB6-driven porphyrin uptake – K562-ABCB6 cells, flow cytometry, validation set, pilot screen (AID 588550); conditions: K562-ABCB6 porphyrin accumulation, 1 h, at 10 µM, stronger effect = higher value;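 further: 0% = DMSO wells and 100% = benzethonium chloride 70 µM positive control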
# Chain of ATP-binding cassette sub-family B member 6 (Homo sapiens) (Q9NP58 whole entry, looked up): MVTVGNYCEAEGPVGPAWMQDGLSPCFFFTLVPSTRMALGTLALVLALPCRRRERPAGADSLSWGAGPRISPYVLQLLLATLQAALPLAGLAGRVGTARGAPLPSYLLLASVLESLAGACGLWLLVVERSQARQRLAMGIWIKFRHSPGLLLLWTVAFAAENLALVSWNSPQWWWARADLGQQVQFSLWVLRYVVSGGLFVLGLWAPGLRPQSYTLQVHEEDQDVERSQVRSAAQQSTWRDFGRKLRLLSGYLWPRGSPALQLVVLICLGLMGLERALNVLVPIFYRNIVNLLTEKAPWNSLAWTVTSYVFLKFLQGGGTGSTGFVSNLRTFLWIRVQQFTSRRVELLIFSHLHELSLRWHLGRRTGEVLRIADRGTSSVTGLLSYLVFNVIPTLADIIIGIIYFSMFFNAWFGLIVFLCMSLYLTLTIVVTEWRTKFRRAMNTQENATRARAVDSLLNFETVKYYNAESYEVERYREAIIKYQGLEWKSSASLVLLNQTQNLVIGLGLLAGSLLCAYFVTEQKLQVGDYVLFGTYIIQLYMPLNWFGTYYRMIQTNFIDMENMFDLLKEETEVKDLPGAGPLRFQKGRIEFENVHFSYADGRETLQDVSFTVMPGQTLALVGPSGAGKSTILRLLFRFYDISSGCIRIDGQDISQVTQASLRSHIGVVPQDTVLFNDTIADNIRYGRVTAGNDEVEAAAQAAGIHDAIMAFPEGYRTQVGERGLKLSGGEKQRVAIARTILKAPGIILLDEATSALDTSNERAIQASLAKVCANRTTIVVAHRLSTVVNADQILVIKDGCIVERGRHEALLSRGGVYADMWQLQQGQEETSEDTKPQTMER
# [15] = AML differentiation inducers, ER-HoxA9 marrow cells – cell-based, GFP/MAC1 double positive, flow cytometry, validation set, primary screen (AID 588685;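 active means differentiation response of at least 50%, scaled between solvent and reference control, from cells with both markers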;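 further: compound exposure lasts four days before antibody staining and flow analysis; 0% = DMSO wells and 100% = 5 µM fulvestrant positive control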); conditions: stronger effect = higher value, normalized: vehicle 0, fulvestrant 100
SMILES,percent of DMSO control GFP [1],GFP response vs DMSO [2],percent response of DMSO control [3],GFP response vs DMSO [4],"GFP response, % of DMSO [5]",double positive events [6] [%],vesicle binding response [6],inhibition [7],superoxide response (% of plate) [8],aptamer binding inhibition [9],inhibition [10],response [11],binding (% of control) [12],efflux inhibition (fraction of control) [13],inhibition [14],differentiation response [15]
COc1cccc(C2CCCN2Cc2nc(CCC(C)C)no2)c1 (stereo not given),101% (inactive),116% (inactive),103% (inactive),109% (inactive),101% (inactive),54.6,135% (inactive),-9.57% (inactive),102% (inactive),0% (inactive),5.57% (inactive),3.31% (inactive),104% (inactive),0.25 (inactive),8% (inactive),4.64% (inactive)
Cc1ccc(-n2ncc3c(Nc4cccc(C(=O)O)c4)ncnc32)cc1,100% (inactive),102% (inactive),93% (inactive),105% (inactive),93.9% (inactive),66.3,217% (inactive),-5.84% (inactive),105% (inactive),-2% (inactive),-0.33% (inactive),-4.83% (inactive),101% (inactive),0.1 (inactive),5% (inactive),74.1% (active)
CO/N=C(\C(=O)N[C@@H]1C(=O)N2C(C(=O)O)=C(COC(C)=O)CS[C@H]12)c1csc(N)n1 (stereo in doubt),95.8% (inactive),99.9% (inactive),94.9% (inactive),90.3% (inactive),93.4% (inactive),61.1,224% (inactive),5.36% (inactive),93.9% (inactive),3% (inactive),2.47% (inactive),-3.75% (inactive),97.5% (inactive),-0.09 (inactive),11% (inactive),6.26% (inactive)
O=C(O)c1ccccc1O,101% (inactive),101% (inactive),96.9% (inactive),97.4% (inactive),98.8% (inactive),59,178% (inactive),15.6% (inactive),100% (inactive),3% (inactive),0.05% (inactive),-0.04% (inactive),104% (inactive),0.44 (active),0% (inactive),-9.89% (inactive)
O=C1C=CC(=O)C(C2=C3C(=O)N(CCc4ccccc4)CC(=O)N3CCC2)=C1,106% (inactive),103% (inactive),102% (inactive),94.3% (inactive),104% (inactive),42.5,92.7% (inactive),-30.1% (inactive),115% (inactive),3% (inactive),12% (inactive),-0.59% (inactive),101% (inactive),-0.28 (inactive),8% (inactive),-18% (inactive)
